The list is not random: actives were taken first. Their share in the collection is about 0.41%.
GAA glycogen = qHTS Assay for Inhibitors and Activators of Human alpha-Glucosidase Cleavage of Glycogen; hit rate 0.38% among 300,000; Potency, µM (highest dose often 76.4 µM), hits mostly inhibitors; AID 2100, 2009; recombinant GAA, glycogen substrate, Amplex Red glucose oxidase fluorescence; Lysosomal alpha-glucosidase (Homo sapiens), P10253;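 further: the screen sought inhibitors and activators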
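Recombinant enzyme (4 nM final) with compounds titrated up to 77 uM and bovine liver glycogen (30 ug) in citrate pH 5.0, 0.01% Tween-20, 37 C 40 min. Released glucose detected by Amplex Red/glucose oxidase (Ex 573/Em 610); AC50 from Hill fits.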
GAA spleen mod = qHTS Assay for Inhibitors and Activators of Human alpha-Glucosidase From Spleen Homogenate; human spleen homogenate, 4-MU-alpha-glucoside fluorescence; Lysosomal alpha-glucosidase (Homo sapiens), P10253; hit rate 0.006% among 240,000; Potency, µM (titrated, usually from 79.9 µM), actives largely listed as inhibitors
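Human spleen homogenate (1 ug) incubated with compounds and 1 mM 4-methylumbelliferyl-alpha-D-glucopyranoside in pH 5.0 citrate/phosphate buffer, 37 C, 40 min. Stopped at pH 10; 4-MU fluorescence (Ex 365/Em 440 nm); AC50 by Hill fit.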
GAA inh = qHTS Assay for Inhibitors of Human alpha-Glucosidase as a Potential Chaperone Treatment of Pompe Disease; Lysosomal alpha-glucosidase (Homo sapiens), P10253; hit rate 0.005% among 200,000; Potency, µM (highest dose often 76.9 µM), actives largely listed as inhibitors; purified human GAA, 4-MU-alpha-glucoside fluorescence
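Fluorescence at Ex 365/Em 440 nm from 4-methylumbelliferone reported enzyme activity after 20 min at room temperature. Reactions used 4 nM enzyme and 400 uM substrate at pH 5.0; curves fitted with the Hill equation.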
GLA inh pH 4.5 = qHTS Assay for Inhibitors of Human alpha-Galactosidase at pH 4.5; Alpha-galactosidase A (Homo sapiens), P06280; purified enzyme, 4-MU-alpha-Gal fluorescence, pH 4.5; activity change, negative = inhibition, % at 105 µM; 230,000 tested, under 10 active; AID 1467, 2008
GLA spleen mod = qHTS Assay for Inhibitors and Activators of Human alpha-Galactosidase From Spleen Homogenate; Alpha-galactosidase A (Homo sapiens), P06280; human spleen homogenate, 4MU-alpha-Gal fluorescence, 40 min; Potency, µM (doses to about 80 µM), usual class: inhibitors; hit rate 0.008% among 240,000; AID 2107, 2009
Target sequence (P06280 32-429 limits assumed): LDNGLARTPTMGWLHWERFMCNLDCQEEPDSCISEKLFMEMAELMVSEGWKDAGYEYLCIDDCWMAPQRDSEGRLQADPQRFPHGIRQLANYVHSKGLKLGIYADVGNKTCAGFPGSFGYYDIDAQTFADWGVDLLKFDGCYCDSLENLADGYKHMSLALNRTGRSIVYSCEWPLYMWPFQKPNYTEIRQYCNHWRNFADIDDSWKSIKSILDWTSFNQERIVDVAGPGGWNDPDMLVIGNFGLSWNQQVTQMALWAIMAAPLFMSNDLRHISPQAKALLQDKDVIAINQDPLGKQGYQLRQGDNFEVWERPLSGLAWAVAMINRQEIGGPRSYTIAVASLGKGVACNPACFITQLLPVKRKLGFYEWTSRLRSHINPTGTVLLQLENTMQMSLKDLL
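qHTS titration in buffer at pH 5.0. Alpha-galactosidase activity in spleen homogenate was measured via 4-methylumbelliferone release from 1 mM fluorogenic substrate after 40 min at 37C and a pH 10 stop. AC50 came from Hill fits of control-normalized data.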
N370S GC mod = qHTS Assay for Inhibitors and Activators of N370S glucocerebrosidase as a Potential Chaperone Treatment of Gaucher Disease. Lysosomal acid glucosylceramidase (Homo sapiens), P04062. Potency, µM (doses to about 59.4 µM), actives largely listed as inhibitors. hit rate 0.092% among 330,000. AID 2101, 2009. N370S GC spleen homogenate, 4MU-glucoside fluorescence
Of the large screens only hits and unclear results are named; the others gave an inactive call; ! = not confirmed by another sample. The call rests on the fitted dose curve; in most records, active means well fitted curve in the direction sought with a large enough effect; inconclusive means small, poorly fitted or top-dose-only effect, or another doubt; inactive means no such curve, though single readings can be large; an effect the other way counts as inactive or inconclusive.

O=[N+]([O-])c1ccc2c3c(cccc13)CC2	none (no result: GAA glycogen, GAA inh, GLA inh pH 4.5)
CN1C(=O)C(Cc2cccc3ccccc23)C(=O)N(C)C1=O	GAA glycogen inconclusive
CC(C)CON=O	none (no result: GAA glycogen, GAA inh, GLA inh pH 4.5)
N#Cc1c(/N=C/c2c(O)n(Cc3ccco3)c(=O)[nH]c2=O)sc2c1CCCC2	GAA glycogen 14µM
Oc1ccc(/C=N/NP(=S)(c2ccccc2)c2ccccc2)cc1O	GAA glycogen 16µM
CCCCCCCC/C=C\CCCCCCCC(=O)OC[C@@H](COP(O)(O)=S)OC	none (no result: GAA glycogen, GAA inh, GLA inh pH 4.5)
CCOc1cccc(CNCCc2c(C)[nH]c3ccc(OC(F)(F)F)cc23)c1O	N370S GC mod 8.9µM (no result: GAA spleen mod, GAA inh, GLA inh pH 4.5, GLA spleen mod)
ClC1=C(Cl)C(Cl)(C2(Cl)C(Cl)=C(Cl)C(Cl)=C2Cl)C(Cl)=C1Cl	none (no result: GAA glycogen, GAA inh, GLA inh pH 4.5)
NNS(=O)(=O)c1ccc(Sc2ccccn2)c([N+](=O)[O-])c1	GLA inh pH 4.5 inconclusive
O=C1CC(N(O)c2ccccc2)C(=O)N1Cc1ccccc1 (configuration not stated)	GAA glycogen 31.6µM
CCNN	none (no result: GAA glycogen, GAA inh, GLA inh pH 4.5)
OC[C@@H]1[C@@H](O)[C@H](O)[C@H]2[C@@H](O)CCN21	GAA spleen mod 28.2µM (no result: GAA glycogen, GAA inh, GLA inh pH 4.5)
CNC(=O)Oc1cccc2ccccc12	GAA glycogen 35.5µM (no result: GAA inh)
ON1C2CCCCC2N(O)C1c1ccccc1F (configuration not stated)	GAA glycogen 8.84µM
Nc1ccc2c3c(cccc13)CC2	GAA glycogen 25µM
O=C(NC1(C(F)(F)F)Oc2ccc(Cl)cc2O1)N1CCC2(CC1)OCCO2 (configuration not stated)	GAA glycogen 8.91µM (no result: N370S GC mod)
CN1C(=O)C(Cc2ccsc2)C(=O)N(C)C1=O	none
COc1ccc(-n2[nH]c3c4c(ncc3c2=O)CCCCC4)cc1	N370S GC mod inconclusive (no result: GAA glycogen, GAA inh)
c1ccc(OP(Oc2ccccc2)Oc2ccccc2)cc1	none (no result: GAA glycogen, GAA inh, GLA inh pH 4.5)
Cc1cc2c(C(C)C)c(O)c(O)c(C=O)c2c(O)c1-c1c(C)cc2c(C(C)C)c(O)c(O)c(C=O)c2c1O	GAA glycogen 8.91µM, GAA inh inconclusive
CN1[C@@H]2CC[C@H]1CC(O[C@@H](c1ccccc1)c1ccc(Cl)cc1)C2 (some centres not stated)	N370S GC mod 7.94µM (no result: GAA glycogen, GAA inh)
O=C1CC(c2cccnc2)=NN1c1ccccc1	none
CN1CCN(c2ccc3nccnc3c2)CC1	GAA spleen mod inconclusive, GLA spleen mod 35.5µM
CCOc1ccc(-c2nc3ccc(-c4nc5ccc(N6CCN(C)CC6)cc5[nH]4)cc3[nH]2)cc1	GLA spleen mod inconclusive (no result: GAA glycogen, GAA inh, GLA inh pH 4.5)
